# Screening results (PubChem BioAssay)
# AI-2 QS modul: Vibrio harveyi AI-2 quorum sensing modulators, primary screen, JMH597 strain, luminescence/OD600 ratio; Vibrio harveyi JMH597 AI-2 luminescence/OD600 ratio, 9 h; hits give low values; strain lacks LuxN and CqsS sensors; 0 = neutral-control median; 300,000 tested, 0.4% active; activity change, % at 7.5 µM; in the data active = activity change below about -75%, passing the limit was not always enough;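 note: luminescence divided by OD600 gain over 9 h not by final OD600 alone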
# HSF1 inh: HSF1 inhibitors in luciferase reporter cells, primary screen, cell-based, NIH3T3, luminescence; NIH3T3-HGL HSE-luciferase, MG132-induced, luminescence 8 h; hits give low values; activity change, negative = inhibition, % at 7.5 µM (by protocol); 300,000 tested, 0.77% active;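 active = more than half of replicate wells show activity change below -50%, luminescence cut by over half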;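 note: luciferase reports HSF-1 transcriptional activity via heat shock element; 0% = median of DMSO wells and -100% = zero luminescence signal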
# SMARCA2 act: SMARCA2 (BRM) function activators, primary screen, cell-based, luminescence, high throughput | MG213 cells, MMTV-luciferase reporter, dexamethasone, overnight | activation, % at 9.1 µM | 370,000 tested, 1% active | AID 652017, 2013; in the data active = activation above about 7.8%;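 note: 0% = vehicle wells and 100% = reference activator wells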
# HSP90 inh: HSP90 inhibitors, primary screen, cell lysate, luminescence. Heat shock protein HSP 90 (rabbit reticulocyte lysate; luciferase refolding). Rabbit reticulocyte lysate, luciferase refolding luminescence, 3 h. inhibition, % at 5.6 µM. 290,000 tested, 0.91% active. AID 1789, 2009;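 active = inhibition above the screen-wide mean plus 3 SD, computed separately per campaign, cut at about 16% in these data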;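 note: 0% = DMSO wells and 100% = 60 µM geldanamycin wells; inhibitors lower the luminescence because luciferase stays unfolded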
# FXN GAA850 act: FXN promoter activators, primary screen, cell-based, luciferase luminescence, HEK293 lucGAA850; HEK293 lucGAA850 FXN promoter luciferase reporter, 24 h; percent of 10 µM SAHA response; activation, % at 6 µM; 360,000 tested, 0.56% active; AID 540364, 2011;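 active = activation above the average of all compounds screened plus 3 SD, cutoff fixed separately per campaign, cut at about 7.5% in these data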;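 note: 0% = DMSO wells and 100% = 10 µM SAHA wells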
# PG9 Ab binder: binders of HIV-1 gp120 antibody PG9, primary screen, biochemical, TR-FRET. TR-FRET gp120-PG9 antibody binding. inhibition, % at 6.7 µM. 360,000 tested, 0.43% active; in the data active = inhibition above about 8.5%
# SMARCA2 act conf: SMARCA2 (BRM) function activators, confirmation, cell-based, luminescence, triplicate; shares compounds with SMARCA2 act; MG213 cells, MMTV-luciferase with dexamethasone, overnight; MG213 cells expressing E1A, Rb sequestered; DMSO wells 0%, reference activator 100%; activation, % at 9.1 µM; 3,500 tested, 30% active;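 active = activation above its plate's cutoff, the mean activation of tested wells plus 3 SD, cut at about 7.9% in these data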
# VP16 Luc act: GAL4-VP16 luciferase reporter activation, counter-screen for SMARCA2 (BRM) activator project, cell-based, pG5luc, luminescence, high throughput; shares compounds with SMARCA2 act; HEK293 GAL4-VP16 pG5luc reporter; scaled: DMSO wells 0%, SAHA wells 100%; activation, % at 9.1 µM; 3,500 tested, 41% active; AID 686939, 2013;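 active = activation above the solvent-only control well mean plus 3 SD, averaged across control plates, cut at about 5.2% in these data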
# * hit, by the source's call; . = not tested or not shown. The list is not random: actives were taken first. Their share in the collection is about 3.4%.
SMILES,AI-2 QS modul,HSF1 inh,SMARCA2 act,HSP90 inh,FXN GAA850 act,PG9 Ab binder,SMARCA2 act conf,VP16 Luc act
CC(C)(C)C(=O)N1CCN(c2ccc(NC(=O)c3ccc([N+](=O)[O-])o3)cc2)CC1,11,1,9.8*,5,5,-3,1,4
Cc1noc(C)c1S(=O)(=O)N1CCCc2nc(-c3ccc(F)cc3)ccc21,.,.,-3,.,.,1,.,.
O=C(Nc1nc(Cc2ccccc2)c(Cc2ccccc2)n1Cc1ccccc1)c1ccccc1,.,.,-3,.,.,.,.,.
COCCNC(=O)C1(C)CCCN(C(=O)c2c(-c3ccccc3)noc2C)C1 (configuration not stated),.,.,-2,.,1,-1,.,.
CC1CCN(CCc2nc3cc(NC(=O)NC4CCCCC4)ccc3n2C)CC1,10,23,8.5*,1,5,0,4,1
COC(=O)c1sc(-c2ccccc2)cc1NC(=O)C1CC1,18,-1,8.9*,-1,0,2,-4,2
COc1ccc(CNc2nc3ccccc3n2C(C)C)c(O)c1,20,7,-2,0,0,1,.,.
Cc1cc(NC(=O)Cc2ccccc2)no1,34,-4,2,3,2,0,.,.
O=C(CCl)Oc1ccc2occ(C(=O)c3cccs3)c2c1,44,-16,8.6*,3,-1,-1,4,6.5*
CC(=O)Oc1oc(-c2ccccc2)nc1/C=N/c1ccccn1,20,2,8.1*,-2,1,1,6,8.1*
O=C(NCCc1ccccc1Cl)[C@@H]1CCCN1C(=O)[C@@H](NC(=O)N1CCOCC1)C1CCCCC1,.,.,-3,.,.,0,.,.
N#C/C(=C\c1ccc[nH]1)C(=O)Nc1ccccc1[N+](=O)[O-],15,24,11*,0,6,0,14*,6.1*
O=C(O)CCN1C(=O)c2ccc(NC(=O)c3cccs3)cc2C1=O,24,-3,1,0,-3,2,.,.
CCCC[C@H](C(=O)N(CC)c1ccccc1)[C@@H](O)c1ccc(Cl)cc1,.,.,-3,.,.,.,.,.
Cc1ccc(C(=O)N/C(=C/c2ccco2)C(=O)NCC2CCCO2)cc1 (configuration not stated),25,-6,9.9*,-3,1,0,2,1
Cc1ccc(C)c(-c2nc3ccc(N)cc3[nH]2)c1,9,8,-4,-2,3,-6,.,.
COc1cccc(-c2cc(C(=O)N3CCCCC3C)no2)c1 (configuration not stated),-54,17,12*,-1,6,0,6,12*
Cc1ccc(-c2c(C(=O)NCC(C)C)oc(=O)c3ccccc23)cc1,.,.,0,.,.,.,.,.
Nc1ccc2c(c1)C(=O)c1cc(N)c(Cl)cc1-2,.,.,11*,.,0,-35,11*,3
O=C1CC(N2CCCC2)=NC(=O)N1c1ccc(Br)cc1,.,.,2,.,.,.,.,.
COc1ccc(N=Nc2cc(OC)c(N)cc2OC)cc1,.,.,0,.,-1,-8,.,.
COc1ccc(NC(=O)N(C)C[C@H]2OCc3cn(nn3)CCCC(=O)N([C@H](C)CO)C[C@@H]2C)cc1,.,.,-3,.,.,0,.,.
O=C(c1ccccc1)c1cnc(-c2ccc(Cl)cc2)s1,31,10,14*,3,4,2,6,6.9*
Cc1cc(C(=O)NCc2ccco2)on1,0,-2,5,0,1,1,.,.
